Screens deposited in PubChem by National Center for Advancing Translational Sciences (NCATS).
A selection: hits, their analogues and other compounds. The true share with any hit is near 6%.
D3 ag = D3 dopamine receptor (human) agonism. max activation, %. D3R DiscoveRx beta-arrestin cells, luminescence, 90 min. actives 0.58% (n = 410,000); in the data active means max activation above about 30%
Target sequence (P35462 whole entry, looked up): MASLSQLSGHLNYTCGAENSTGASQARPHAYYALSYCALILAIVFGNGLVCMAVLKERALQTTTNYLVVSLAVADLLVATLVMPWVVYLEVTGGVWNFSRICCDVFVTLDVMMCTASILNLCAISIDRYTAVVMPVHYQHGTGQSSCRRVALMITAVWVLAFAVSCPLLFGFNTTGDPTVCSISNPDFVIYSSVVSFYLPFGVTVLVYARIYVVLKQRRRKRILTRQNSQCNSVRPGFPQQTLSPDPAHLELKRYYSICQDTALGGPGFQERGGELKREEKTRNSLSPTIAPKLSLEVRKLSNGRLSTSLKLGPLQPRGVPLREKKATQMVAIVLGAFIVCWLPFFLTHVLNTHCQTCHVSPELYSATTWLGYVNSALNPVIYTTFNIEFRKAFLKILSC
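Agonist mode: compounds and dopamine controls were applied to plated cells for 90 min at 37 degrees C after an overnight attachment at 1500 cells/well. Luminescent read-out followed 30 - 60 minutes at room temperature with DiscoveRx detection reagent.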
D1 PAM = human D1 dopamine receptor positive modulation. P21728. HEK293 TREx D1 cells, calcium flux, dopamine EC20 potentiation. potentiation, % at 10 µM. actives 0.036% (n = 360,000). AID 504651; in the data active means potentiation above about 30%
DRD3 antagonist = D3 dopamine receptor (human) antagonism. P35462. D3R cells, DiscoveRx beta-arrestin luminescence, antagonist mode; stronger effect = lower value. max response, negative = inhibition, %. actives 2.5% (n = 360,000). AID 652054; in the data active means max response below about -50%; inconclusive means no clear call, values can overlap the other calls
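Cells expressing the human receptor were seeded at 1500 cells/well, incubated overnight at 37 degrees C in 5% CO2, then exposed to library compounds with dopamine controls for 90 minutes at 37 degrees C before luminescent detection.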
D1 ag = activates the human D1 dopamine receptor; actives 1% (n = 360,000); activation, % at 2 µM; P21728; AID 504660; HEK293 T-REx D1 cells, calcium flux, agonist mode; in the data active means activation above about 30%
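Tetracycline-induced HEK293 TREx D1 cells, force-coupled to calcium signalling, were dye-loaded with a no-wash calcium kit. Compound was pin-added after a 10 s baseline. Fluorescence was read kinetically at 1 cycle/s for 180 s, with calcium rises flagged as agonism.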
D1 antag = antagonists of human D1 dopamine receptor; P21728; AID 504652; activity change, negative = inhibition, % at 10 µM; HEK293 TREx D1 cells, calcium flux, dopamine EC80; stronger effect = lower value; actives 3.2% (n = 360,000); in the data active means activity change below about -30%
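Antagonism measured as reduced calcium response to an EC80 dopamine addition following 180 s compound pre-read; cells were inducible HEK293 Trex D1 plated overnight at 30 C, read kinetically at 1 cycle/sec.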
A number is an active result; - = inactive; ? = inconclusive; . = not tested or not shown; ! = a repeat was not active.

SMILES	D3 ag	D1 PAM	DRD3 antagonist	D1 ag	D1 antag
CC(=O)N1CCCc2cc(S(=O)(=O)N3CCCC(C(=O)Nc4ccccc4C)C3)ccc21 (configuration not stated)	-	-	-	-	-36.6
CC(=O)Nc1ccc(NC(=O)COC(=O)/C=C/c2ccc3c(c2)OCO3)cc1	-	.	-	-	-
CC(=Nc1ccc(O)cc1)c1sc2ccccc2c1O	-	-	-	53.3	-
CC(C)OP(=O)(c1ccc(N(C)C)cc1)C(Nc1ccccc1)c1cccnc1 (configuration not stated)	-	-	-	-	-31.1
COc1ccc(C2Nc3ccccc3C(=O)N2Cc2ccccc2)cc1COc1ccc(Cl)cc1Cl (configuration not stated)	.	-	.	-	-
CCCCN(CC)C(=O)Nc1ccc2c(c1)N(C)C(=O)c1ccccc1S2	-	-	.	-	-
CNCc1c(OCc2ccc(F)cc2)ccc2ccccc12	-	-	-61	-	-33
COc1ccc(C(=O)NCCSCc2ccco2)cc1OC	-	-	-	-	-34
Cc1ccc(-n2nc3c(=O)n(C(C)C(=O)NCc4ccco4)nc(C)c3c2C)cc1 (configuration not stated)	-	-	-	-	-35!
O=C(Nc1ccccc1C(=O)OCc1cc(=O)n2c3c(sc2n1)CCCC3)c1ccc(F)cc1	-	-	.	-	-
COCC(C)NC(=O)NC(=O)c1ccc(Cl)cc1 (configuration not stated)	-	-	-104	-	-
CCN1CCN(Cc2c(O)ccc3oc(C)c(C(=O)Nc4cccc(C(F)(F)F)c4)c23)CC1	-	-	.	50.3	-
Cc1ccc(C)c(S(=O)(=O)c2nnn3c2nc(NC(C)C)c2sccc23)c1	-	-	.	-	-60
NC(CO)(CO)CO	-	.	.	.	.
O=C1CCCc2ccccc2N1Cc1ccc(Cl)cc1Cl	-	-	-	34	-
C=CCc1ccccc1OCCSc1nc(-c2cccs2)nc2cc(=O)[nH]n12	-	-	.	-	-
COCCCNC(=O)c1ccc(Cn2c(=O)c3ccccc3n(Cc3c(C)cc(C)cc3C)c2=O)cc1	-	-	.	-	-
CSc1ccc(CNC(=O)CCc2c(C)nn(-c3ccc(N4CCCC4)nn3)c2C)cc1	-	-	.	-	-
COc1ccc(CN(C(=O)Cn2nnc(-c3ccc(C)o3)n2)C(C(=O)NCC2CCCO2)c2ccco2)cc1 (configuration not stated)	-	-	-	-	-42
COc1ccccc1NC(=O)C1=C(C)Nc2nc(SCc3ccccc3Cl)nn2C1c1ccccn1 (configuration not stated)	-	-	.	-	-
Cc1ccccc1CSc1nnc2[nH]c(=O)cc(C)n12	-	-	.	-	.
CCN(CC)CCOC(=O)c1ccc(NC(=O)CCNC(=O)Cn2ccc3ccccc3c2=O)cc1	-	-	-64	-	-
CCCNC(=S)NCCN1CCCCC1	-	-	-63	-	-
COC(=O)Cn1c(CCS(=O)(=O)c2ccc(Cl)cc2)nc2ccccc21	-	-	-	-	-
CC(C)c1ccc(CNc2nc(-c3ccco3)nn2C(=O)c2ccc([N+](=O)[O-])cc2)cc1	-	-	.	-	-
SMILES	D3 ag	D1 PAM	DRD3 antagonist	D1 ag	D1 antag
NC(=O)C1CCN(C(=O)c2cc3n(n2)C(C(F)(F)F)CC(c2ccco2)N3)CC1 (configuration not stated)	-	-	-	-	-40
COC(=O)c1c(-c2ccc(OC)cc2)oc2ccc(-c3cc(OC)c(OC)c(OC)c3)cc12	35	.	-	.	.
O=C(NC1(C(F)(F)F)C(=O)Nc2c1c(=O)[nH]c(=O)n2CCc1ccccc1)c1ccc(Cl)cc1 (configuration not stated)	-	-	.	-	-
O=C(CC(c1cccs1)N1Cc2ccccc2C1=O)Nc1ccc(Cl)cc1 (configuration not stated)	-	-	.	-	-
COc1ccc(CCNC(=O)CCc2c(C)c3cc4c(C)coc4cc3oc2=O)cc1	-	-	.	-	-51
Cc1ccc(C)c(N2CCN(CCCNC(=O)c3cnn(-c4ccccc4Cl)c3C3CCN(C(=O)OC(C)(C)C)CC3)CC2)c1	-	-	.	-	-
O=C(NC1CCCC1)C(=O)N(Cc1cccnc1)C(C(=O)NCc1ccco1)c1ccccc1F (configuration not stated)	-	-	-	-	-
S=C(NCc1ccccc1)NCC1COc2ccccc2O1 (configuration not stated)	-	-	-	-	-
CCOC(=O)c1cccc(NC(=O)c2ccc3c(c2)nnn3C2CCCC2)c1	-	-	.	-	-
CCSC1=C(C#N)C(c2ccc(OC)c(OC)c2)CC(=O)N1 (configuration not stated)	-	-	-	-	-
Cc1ccc(S(=O)(=O)c2nc(-c3ccccc3Cl)oc2N2CCN(C)CC2)cc1	-	.	-55	.	.
Cc1ccc(CCNC(=O)C(CC(C)C)NS(=O)(=O)c2ccc3c(c2)oc(=O)n3C)cc1 (configuration not stated)	-	-	.	-	-
O=C(Nc1ccc(Cl)cc1)Nc1ccccc1NS(=O)(=O)c1cccs1	-	-	-	-	-33
O=C(Cn1c(=O)n(Cc2ccc3c(c2)OCO3)c(=O)c2ccccc21)Nc1cccc(Cl)c1	-	-	.	-	-
Cc1ccccc1/C=C/C1=NCCN1	-	-	?	-	-43
Cn1c(=O)c2nc(SCC(=O)Nc3ccc(Cl)c(Cl)c3)n(C)c2n(C)c1=O	-	-	.	-	.
O=C(NCC1CCCO1)c1ccccc1OCc1ccc(F)cc1 (configuration not stated)	-	-	-66	-	-
COc1ccccc1N1CCN(C(=O)c2cc3c(=O)n(Cc4cccnc4)ccc3nc2C)CC1	-	-	.	-	-
CCOC(=O)c1cc(-c2ccccc2)n(CC(=O)Nc2ccc(CC)cc2)c1C	-	-	.	-	-
CCC(C)(C)C(=O)Nc1ncc(S(=O)(=O)c2ccc([N+](=O)[O-])cc2)s1	-	-	-	-	-
CCCc1cc(N2CCCC(C(=O)Nc3cc(Cl)ccc3OC)C2)n2ncnc2n1 (configuration not stated)	-	.	-	.	.
COc1ccc(C)cc1Nc1n[n+](-c2ccccc2)c(-c2c(OC)ccc3ccccc23)s1	-	-	-	46	-91
COc1ccc(C(=O)NCCSCc2ccccc2Cl)cc1OC	-	-	-	-	-
Cc1c(Cl)cccc1NC(=S)NC1CCN(Cc2ccccc2)CC1	-	-	-72	-	-33
CN(Cc1cccs1)C(=O)c1cc(S(=O)(=O)N2CCOCC2)ccc1N1CCCC1	-	-	-	-	-31
O=[N+]([O-])c1ccc(C(c2sc3nc(-c4ccco4)nn3c2O)N2CCC3(CC2)OCCO3)cc1 (configuration not stated)	-	-	.	-	.
Cc1ccc(NC(=O)C2CCCN(S(=O)(=O)c3ccc4[nH]c(=O)ccc4c3)C2)cc1Cl (configuration not stated)	-	-	.	-	-48.3
